Assay results reported in PubChem BioAssay (Tox21).
Values joined by “and” are separate entries in the source; they are usually repeats but may differ in a detail not shown here. Equal entries are not always repeated. Records with an inconclusive call do not appear. Some structures have more than one record in an assay (separate samples or runs), and their calls can disagree. Active and inactive are the calls of the source. Unless noted, calls come from the whole dose curve.

Tests used:
[1] = Nuclear factor erythroid 2-related factor 2/antioxidant responsive element (Nrf2/ARE) small molecule agonists: qHTS cell viability counter screen in human keratinocytes (AID 1919968; active = well fitted curve in the direction sought with a large enough effect in the repeat runs; an effect the other way counts as inactive or inconclusive; note: nearly all actives have a fitted effect of over 55% in size)
Method in brief: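 After a 5 h attachment period, ARE-reporter keratinocytes were dosed with compounds in DMSO and then cultured 23 h at 37 C. Cell viability came from CellTiter-Fluor signal read after a further 1 h.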

[2] = Nuclear factor erythroid 2-related factor 2/antioxidant responsive element (Nrf2/ARE) small molecule agonists: luciferase reporter gene qHTS assay in human keratinocytes (AID 1919969); note: nearly all actives have a fitted effect of over 35% in size
[3] = biological target: Gonadotropin-releasing hormone receptor (Homo sapiens) (UniProt P30968); test: Human gonadotropin-releasing hormone receptor (GnRHR) small molecule agonists, calcium flux assay in GnRHR-HEK293 cells (AID 1920063); note: nearly all actives have a fitted effect of over 35% in size
Gonadotropin-releasing hormone receptor (Homo sapiens), sequence (P30968 whole entry, looked up): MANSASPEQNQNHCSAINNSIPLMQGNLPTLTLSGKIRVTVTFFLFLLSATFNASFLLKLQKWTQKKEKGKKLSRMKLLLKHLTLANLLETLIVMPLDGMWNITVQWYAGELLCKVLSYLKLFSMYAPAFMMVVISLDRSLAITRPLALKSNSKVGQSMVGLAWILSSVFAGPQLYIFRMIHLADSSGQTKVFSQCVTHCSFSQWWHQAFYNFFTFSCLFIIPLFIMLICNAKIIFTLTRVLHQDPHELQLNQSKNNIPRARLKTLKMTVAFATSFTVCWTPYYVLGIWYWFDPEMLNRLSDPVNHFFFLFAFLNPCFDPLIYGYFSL
Method in brief: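 We seeded human GnRHR-expressing HEK293 cells for 18 hours, loaded them with calcium dye for an hour at 37 C, added test compounds, and recorded fluorescence intensity kinetically for three minutes.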

[4] = biological target: KiSS-1 receptor (Homo sapiens) (UniProt Q969F8); test: Human kisspeptin (KISS1R) small molecule agonists, calcium flux assay in KISS1R-HEK293 cells (AID 1920064; active = well fitted curve in the direction sought with a large enough effect in the repeat runs; an effect the other way counts as inactive or inconclusive)
KiSS-1 receptor (Homo sapiens), sequence (Q969F8 whole entry, looked up): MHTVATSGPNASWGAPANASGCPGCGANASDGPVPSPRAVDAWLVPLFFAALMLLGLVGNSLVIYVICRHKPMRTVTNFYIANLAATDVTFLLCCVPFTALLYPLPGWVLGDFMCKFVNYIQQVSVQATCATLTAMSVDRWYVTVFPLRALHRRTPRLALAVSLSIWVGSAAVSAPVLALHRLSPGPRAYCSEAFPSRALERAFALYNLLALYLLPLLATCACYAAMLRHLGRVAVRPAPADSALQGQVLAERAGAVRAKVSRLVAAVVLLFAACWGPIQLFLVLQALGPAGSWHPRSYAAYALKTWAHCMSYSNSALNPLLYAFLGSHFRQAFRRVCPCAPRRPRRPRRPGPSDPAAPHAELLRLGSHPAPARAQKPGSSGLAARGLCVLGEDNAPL
Method in brief: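 Kinetic calcium assay, 1 s sampling over 3 min at Ex/Em 480/540, in HEK293 cells engineered with human KISS1R; compounds delivered in DMSO after 1 h dye loading.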

[5] = G protein-coupled receptor (GPCR) small molecule agonists, calcium flux assay: HEK293 wild type cell line counter screen (AID 1920065)
Method in brief: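 Calcium-sensitive dye, loaded 1 h at 37 C into cells cultured 18 h, reports compound-evoked calcium release as fluorescence (Ex/Em 480/540), measured over 3 min. Agonist mode; 15-point titrations, triplicate.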

[6] = p53 small molecule agonists, cell-based qHTS assay with human liver microsomes (AID 1963577);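 note: p53 response element beta-lactamase reporter cells with liver microsomes plus NADPH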
Method in brief: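 HLM-supplemented p53RE-bla reporter assay: 16 h compound exposure at 37 C, microsomes and NADPH each 0.5 mg/mL final, read by fluorescence intensity.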

[7] = p53 small molecule agonists, cell-based qHTS assay with rat liver microsomes (AID 1963578)
Method in brief: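 Quantitative HTS of the Tox21 10K library: p53RE-bla cells, rat liver microsomes plus NADPH at 0.5 mg/mL final each, 16 h at 37 C, beta-lactamase fluorescence detection.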

[8] = p53 small molecule agonists, cell-based qHTS assay with human liver microsomes: qHTS cell viability counter screen (AID 1963579); note: nearly all actives have a fitted effect of over 45% in size
Method in brief: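 Viability of p53RE-bla cells is measured as CellTiter-Glo luminescence following a 16 h, 37 C incubation with compound, liver microsomes from human donors and NADPH.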

[9] = p53 small molecule agonists, cell-based qHTS assay with rat liver microsomes: qHTS cell viability counter screen (AID 1963580); note: nearly all actives have a fitted effect of over 45% in size
Method in brief: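 Intracellular ATP, by CellTiter-Glo luminescence, defines viability. HCT-116 p53RE-bla cells, 4,000 per well, were compound-treated in the presence of rat liver microsomes and NADPH for 16 h at 37 C.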

[10] = p53 small molecule agonists, cell-based qHTS assay: qHTS cell viability counter screen (AID 1963581); note: nearly all actives have a fitted effect of over 45% in size
Method in brief: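 Following 5 h attachment, HCT-116 p53RE-bla cells took up compound for 16 h at 37 C; the reporter was read with B/G FRET substrate (2 h RT), and viability then via CellTiter-Glo ATP luminescence.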

[11] = p53 small molecule agonists, cell-based qHTS assay (AID 1963582; active = well fitted activation curve with a large enough effect in the signal ratio in the repeat runs, not every such curve was filed as active; the % refers to the signal ratio)
Method in brief: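 In this cell-based concentration-response screen, a p53 response element drives beta-lactamase; cells received DMSO-borne compounds after 5 h culture and were incubated a further 16 h before FRET substrate development.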

[12] = biological target: 5-hydroxytryptamine receptor 2A (Homo sapiens) (UniProt P28223); test: 5-hydroxytryptamine receptor 2A (HTR2A) small molecule antagonists, cell-based qHTS assay (AID 1963586); note: nearly all actives have a fitted effect of over 45% in size
5-hydroxytryptamine receptor 2A (Homo sapiens), sequence (P28223 whole entry, looked up): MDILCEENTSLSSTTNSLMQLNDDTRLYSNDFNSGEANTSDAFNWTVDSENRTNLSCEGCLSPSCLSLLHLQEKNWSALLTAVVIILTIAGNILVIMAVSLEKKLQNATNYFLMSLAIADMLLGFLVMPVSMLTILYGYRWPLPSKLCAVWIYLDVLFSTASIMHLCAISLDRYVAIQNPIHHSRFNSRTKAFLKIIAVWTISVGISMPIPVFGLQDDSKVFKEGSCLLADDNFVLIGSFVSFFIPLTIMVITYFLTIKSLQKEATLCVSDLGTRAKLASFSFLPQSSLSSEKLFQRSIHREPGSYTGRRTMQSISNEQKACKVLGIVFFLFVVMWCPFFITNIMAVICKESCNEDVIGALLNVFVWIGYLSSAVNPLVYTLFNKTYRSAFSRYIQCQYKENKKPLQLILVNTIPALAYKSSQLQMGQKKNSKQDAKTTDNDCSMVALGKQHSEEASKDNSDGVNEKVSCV
Method in brief: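 Antagonist-mode intracellular calcium assay: DOI (4 nM) added after 5 min compound pre-incubation at room temperature to dye-loaded HTR2A-CHO cells. Fluorescence followed for 3 min, sampled every second.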

[13] = biological target: 5-hydroxytryptamine receptor 2A (Homo sapiens) (UniProt P28223); test: 5-hydroxytryptamine receptor 2A (HTR2A) small molecule agonists, cell-based qHTS assay (AID 1963587); note: nearly all actives have a fitted effect of over 30% in size
Method in brief: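 Kinetic calcium-flux fluorescence (2 min, 1 sec intervals) after compound addition in agonist mode. HTR2A-CHO cells were cultured 18 h, then dye-loaded 1 h at 37 C.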

[14] = biological target: Muscarinic acetylcholine receptor M1 (Homo sapiens) (UniProt P11229); test: Cholinergic receptor muscarinic 1 (CHRM1) small molecule antagonists, cell-based qHTS assay (AID 1963588); note: nearly all actives have a fitted effect of over 40% in size; note: potency is the fitted concentration of half-maximal effect
Muscarinic acetylcholine receptor M1 (Homo sapiens), sequence (P11229 whole entry, looked up): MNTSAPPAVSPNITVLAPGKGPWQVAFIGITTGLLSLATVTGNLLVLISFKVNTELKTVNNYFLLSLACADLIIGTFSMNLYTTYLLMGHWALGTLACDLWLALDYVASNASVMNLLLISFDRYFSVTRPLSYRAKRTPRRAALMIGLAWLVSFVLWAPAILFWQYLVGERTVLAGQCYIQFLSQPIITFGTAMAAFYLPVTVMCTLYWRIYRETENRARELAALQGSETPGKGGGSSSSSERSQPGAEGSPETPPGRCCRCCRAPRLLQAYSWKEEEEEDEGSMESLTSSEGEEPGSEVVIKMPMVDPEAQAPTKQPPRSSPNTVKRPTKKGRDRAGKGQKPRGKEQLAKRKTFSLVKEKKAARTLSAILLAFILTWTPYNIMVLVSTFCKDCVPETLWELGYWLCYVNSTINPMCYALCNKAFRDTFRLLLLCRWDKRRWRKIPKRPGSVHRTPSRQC
Method in brief: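 CHRM1-CHO calcium-flux assay, antagonist mode. Cells were seeded 18 h, dye-loaded 1 h at 37 C and given compound for 5 min at RT, then acetylcholine was added at 50nM. FDSS fluorescence was read 3 min; 15 concentrations, three runs.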

[15] = biological target: Muscarinic acetylcholine receptor M1 (Homo sapiens) (UniProt P11229); test: Cholinergic receptor muscarinic 1 (CHRM1) small molecule agonists, cell-based qHTS assay (AID 1963589); note: nearly all actives have a fitted effect of over 35% in size
Method in brief: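 Measures agonist-induced intracellular calcium rise. Stable human CHRM1 CHO line, 1 h dye load at 37 C, compounds from DMSO, kinetic fluorescence read.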

[16] = cAMP Responsive Elements (CRE) small molecule agonists, cell-based qHTS assay (AID 1963590)
Method in brief: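 A CRE-responsive beta-lactamase reporter in HEK 293T cells was used. Treatment ran 3 h at 37 C; detection used LiveBLAzer B/G FRET substrate for 2 h at room temperature.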

[17] = cAMP Responsive Elements (CRE) small molecule antagonists, cell-based qHTS assay (AID 1963591; active = well fitted inhibition curve with a large enough effect in the signal ratio in the repeat runs, not every such curve was filed as active; the % refers to the signal ratio)
Method in brief: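 HEK293T cells carrying a CRE-driven beta-lactamase reporter receive compound and NKH477 (0.25 uM final) for 3 h. Fluorescence from LiveBLAzer B/G FRET substrate is read after 2 h at room temperature.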

[18] = biological target: Beta-2 adrenergic receptor (Homo sapiens) (UniProt P07550); test: Adrenergic beta2 receptor (ADRB2) small molecule antagonists, cell-based qHTS assay (AID 1963592); note: series mostly up to about 92 µM; nearly all actives have a fitted effect of over 50% in size
Beta-2 adrenergic receptor (Homo sapiens), sequence (P07550 whole entry, looked up): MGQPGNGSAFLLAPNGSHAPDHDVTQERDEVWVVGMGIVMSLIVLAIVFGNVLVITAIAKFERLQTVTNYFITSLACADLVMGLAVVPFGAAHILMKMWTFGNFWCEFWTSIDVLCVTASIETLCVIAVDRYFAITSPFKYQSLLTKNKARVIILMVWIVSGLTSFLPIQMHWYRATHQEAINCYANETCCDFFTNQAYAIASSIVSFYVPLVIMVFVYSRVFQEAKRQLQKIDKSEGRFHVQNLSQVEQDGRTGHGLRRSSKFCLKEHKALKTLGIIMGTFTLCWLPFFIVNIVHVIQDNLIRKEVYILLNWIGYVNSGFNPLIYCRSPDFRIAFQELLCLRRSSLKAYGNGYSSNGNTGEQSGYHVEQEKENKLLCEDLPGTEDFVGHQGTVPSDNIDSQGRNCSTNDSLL
Method in brief: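 Cells (CHO, stable ADRB2 overexpression) incubated 18-20hr at 37C; compounds added from DMSO; agonist mix (1nM isoproterenol, 100uM IBMX, 25uM Ro-20-1724) added; 0.5hr RT; d2-cAMP and anti-cAMP-cryptate added; 1hr RT; 665/615 nm read.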

[19] = biological target: Beta-2 adrenergic receptor (Homo sapiens) (UniProt P07550); test: Adrenergic beta2 receptor (ADRB2) small molecule agonists, cell-based qHTS assay (AID 1963593);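 note: CHO cells stably overexpressing human ADRB2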
Method in brief: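 CHO cells stably over-expressing ADRB2 were plated overnight at 37C, then dosed with compounds plus a stimulation mix containing 100uM IBMX and 25uM Ro-20-1724 for 0.5hr at room temperature. cAMP was measured by HTRF competition, 1hr.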

[20] = biological target: D(2) dopamine receptor (Homo sapiens) (UniProt P14416); test: Dopamine D2 receptor (DRD2) small molecule agonists, cell-based qHTS assay (AID 1963594); note: nearly all actives have a fitted effect of over 35% in size
D(2) dopamine receptor (Homo sapiens), sequence (P14416 whole entry, looked up): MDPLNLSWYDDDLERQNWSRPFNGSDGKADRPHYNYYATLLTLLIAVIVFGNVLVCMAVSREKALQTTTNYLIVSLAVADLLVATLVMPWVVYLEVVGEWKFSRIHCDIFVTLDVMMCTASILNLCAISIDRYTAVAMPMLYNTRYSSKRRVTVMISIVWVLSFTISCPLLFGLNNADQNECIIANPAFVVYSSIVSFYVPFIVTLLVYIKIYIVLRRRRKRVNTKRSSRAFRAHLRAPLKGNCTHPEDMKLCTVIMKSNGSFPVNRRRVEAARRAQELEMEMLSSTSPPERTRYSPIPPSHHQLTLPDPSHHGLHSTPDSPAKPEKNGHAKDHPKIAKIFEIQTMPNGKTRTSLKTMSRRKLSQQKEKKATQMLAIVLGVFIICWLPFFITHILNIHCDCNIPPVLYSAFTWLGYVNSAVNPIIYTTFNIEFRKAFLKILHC
Method in brief: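 cAMP accumulation in DRD2-HEK293 cells measured by HTRF after 1 h detection; compounds added 10 min before NKH477 (200nM […]) forskolin-analogue stimulation, 30 min at room temperature, with Ro20-1724 present at 0.1 mM final.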

Measured: Potency

CCCCCC=O
inactive and 11.9 nM (active): [14]
inactive: all other assays above

C=CC(C)CCC=C(C)C (stereo not given)
inactive: all assays above

Cc1ccccc1OCC1CO1 (stereo not given)
inactive: all assays above

Cc1cc(C)cc(OCC2CNC(=O)O2)c1 (stereo not given)
inactive: all assays above

CO[Si](CCCCl)(OC)OC
inactive: all assays above

CCCCOC(=O)C(=O)OCCCC
inactive: all assays above
